One experiment addresses TAF3. Description: pooled miR-30 sensor sort-seq; sequence = guide strand. The note with it: shRNA.
In turn, AATAACACAACATCTAGCGTGT yielded a sensor-assay potency score (higher = more potent) of 0.896. On the same count and under the same terms, the figure for TTTATCTGCTACCACAGCCTTT is -0.868; for TTCTTGTTCGCACACTTGGGGC it is -1.41.

In another experiment the target is TAF4. The description is as above. The note with it: shRNA.
TACATCTGGATGTAATTCCGTT showed a sensor-assay potency score (higher = more potent) of -0.473.

For the sequence TTAATGTCATCATCGTCCCGAA, the sensor-assay potency score (higher = more potent) is -0.403. TAACTGTTCTGGATCTTCTTGT displayed a sensor-assay potency score (higher = more potent) of 0.732. Take TACATAACTTACTACATCTGGA: the sensor-assay potency score (higher = more potent) is -0.0503. In turn, TTTGTCGCGTGAACTGTCTGGG returned a sensor-assay potency score (higher = more potent) of 0.638. TTAACTGTTCTGGATCTTCTTG gave a sensor-assay potency score (higher = more potent) of -0.704.

TTACCTATTTCTAATATTCTTC had a sensor-assay potency score (higher = more potent) of -0.515. The same measure, in the same setting: the figure for TATTTTTCTGTGCAGCAGCTGC is -0.881.

The sequence TATTCTTGCACTTTCTTCTGAC showed a sensor-assay potency score (higher = more potent) of 0.569. As for TAGACATACACCTACATAGTAA, the sensor-assay potency score (higher = more potent) was -0.674. For ATTAATGTCATCATCGTCCCGA, the sensor-assay potency score (higher = more potent) worked out at 0.127.

As to TTAAGTTCTCGGTATAACCTGC, the sensor-assay potency score (higher = more potent) is 0.0759.

The values are drawn from the OligoGym collection.
Further: reference of the scale not given here.
